From PubChem BioAssay AID1159580 (chemical genetic matrix, 2015)
Out of some 5,500 compounds screened, about 2,000 (36%) were called active. Not shown: some 18% with an inconclusive outcome. No stated cut-off is given here; in the data, active means normalized growth mostly below about 0.91 (no sharp cut-off); inconclusive means no clear call, values can overlap the other calls; inactive means mostly above about 0.92. The list shows a part of the results.

Assay: chemical genetic growth profiling, strain panel (AID 1159580);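 further: tested at 20 µM; growth read once vehicle control cultures reached saturation at 30 °C; 1 = growth at the plate median or of vehicle wells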
Details: S. cerevisiae deletion strains, growth OD

Measured: normalized growth

O=C(O)CCC(=O)C(=O)O
inactive: locus YAL013W, strain DEP1, stronger effect = lower value 1.01 | locus YBR021W, strain FUR4, stronger effect = lower value 1.01 | locus YBR229C, strain ROT2, stronger effect = lower value 1.01 | locus YCL029C, strain bik1, stronger effect = lower value 1.03 | locus YDL035C, strain GPR1, stronger effect = lower value 1.03 | locus YDL074C, strain BRE1, stronger effect = lower value 1.05 | locus YDL101C, strain DUN1, stronger effect = lower value 1.02 | locus YDL185W, strain tfp1, stronger effect = lower value 1.03 | locus YDL192W, strain arf1, stronger effect = lower value 1.05 | locus YDR101C, strain arx1, stronger effect = lower value 1.05 | locus YDR162C, strain NBP2, stronger effect = lower value 1.02 | locus YDR318W, strain mcm21, stronger effect = lower value 1.01 | locus YDR388W, stronger effect = lower value 1.02 | locus YDR502C, strain sam2, stronger effect = lower value 1.03 | locus YEL061C, strain CIN8, stronger effect = lower value 1.01 | locus YER110C, stronger effect = lower value 1.03 | locus YER155C, strain BEM2, stronger effect = lower value 1 | locus YER167W, strain BCK2, stronger effect = lower value 1.01 | locus YGL078C, strain dbp3, stronger effect = lower value 1.02 | locus YGL086W, strain mad1, stronger effect = lower value 1 | locus YGL248W, strain PDE1, stronger effect = lower value 1.01 | locus YGR135W, strain pre9, stronger effect = lower value 0.987 | locus YGR229C, strain SMI1, stronger effect = lower value 1.03 | locus YGR252W, strain gcn5, stronger effect = lower value 0.942 | locus YHR030C, strain SLT2, stronger effect = lower value 1.01 | locus YHR079C, strain IRE1 (second series), stronger effect = lower value 1.03 | locus YHR094C, strain hxt1, stronger effect = lower value 1.01 | locus YHR129C, strain ARP1, stronger effect = lower value 1.02 | locus YHR200W, strain rpn10, stronger effect = lower value 1 | locus YIL066C, strain RNR3, stronger effect = lower value 1.01 | locus YIL073C, strain SPO22, stronger effect = lower value 1.07 | locus YIL125W, strain kgd1, stronger effect = lower value 1.02 | locus YIR030C, strain dcg1, stronger effect = lower value 1.03 | locus YJL095W, strain BCK1, stronger effect = lower value 1.02 | locus YJL134W, strain LCB3, stronger effect = lower value 1 | locus YJL168C, strain set2, stronger effect = lower value 1.01 | locus YJL187C, strain SWE1 (second series), stronger effect = lower value 1.02 | locus YJR043C, strain POL32, stronger effect = lower value 1.01 | locus YJR075W, strain HOC1, stronger effect = lower value 1 | locus YKL009W, strain mrt4, stronger effect = lower value 1.05 | locus YKL068W, stronger effect = lower value 1.01 | locus YKL085W, strain MDH1 (second series), stronger effect = lower value 1.01 | locus YKL085W, strain MDH1, stronger effect = lower value 1.01 | locus YKL190W, strain CNB1, stronger effect = lower value 1.01 | locus YKR001C, strain vps1, stronger effect = lower value 1.05 | locus YLR039C, strain RIC1, stronger effect = lower value 1.05 | locus YLR058C, strain SHM2, stronger effect = lower value 1.01 | locus YLR102C, strain apc9, stronger effect = lower value 1.01 | locus YLR262C, strain YPT6, stronger effect = lower value 1.05 | locus YLR268W, strain sec22, stronger effect = lower value 1.03 | locus YLR330W, strain CHS5, stronger effect = lower value 1.01 | locus YLR342W, strain FKS1 (second series), stronger effect = lower value 1.01 | locus YLR371W, strain rom2, stronger effect = lower value 1.01 | locus YLR418C, strain cdc73, stronger effect = lower value 1.02 | locus YML016C, strain PPZ1, stronger effect = lower value 1.01 | locus YML032C, strain rad52, stronger effect = lower value 0.995 | locus YML124C, strain tub3, stronger effect = lower value 1.02 | locus YMR078C, strain ctf18, stronger effect = lower value 1.03 | locus YMR223W, strain ubp8, stronger effect = lower value 1 | locus YMR307W, strain GAS1, stronger effect = lower value 1.05 | locus YNL067W, strain RPL9B, stronger effect = lower value 1.01 | locus YNL128W, strain TEP1, stronger effect = lower value 1.04 | locus YNL233W, strain BNI4, stronger effect = lower value 1.01 | locus YNL250W, strain rad50, stronger effect = lower value 1.03 | locus YNL271C, strain bni1, stronger effect = lower value 1.04 | locus YNL298W, strain CLA4, stronger effect = lower value 1.01 | locus YNL307C, strain MCK1, stronger effect = lower value 1.04 | locus YNR052C, strain pop2, stronger effect = lower value 1.02 | locus YOL012C, strain htz1 0.918 | locus YOL147C, strain pex11, stronger effect = lower value 1.02 | locus YOR061W, strain CKA2, stronger effect = lower value 1.01 | locus YOR069W, strain VPS5, stronger effect = lower value 1 | locus YOR136W, strain idh2, stronger effect = lower value 1.02 | locus YOR144C, strain elg1, stronger effect = lower value 1.02 | locus YOR184W, strain ser1, stronger effect = lower value 1.02 | locus YOR316C, strain cot1, stronger effect = lower value 1.02 | locus YPR119W, strain clb2, stronger effect = lower value 1.02 | locus YPR141C, strain kar3, stronger effect = lower value 1.02 | locus YPR163C, strain tif3, stronger effect = lower value 1.03 | locus YPR167C, strain met16, stronger effect = lower value 1.05 | strain wtn01, stronger effect = lower value 1.02
